TLR4 MyD88 comp: inhibitors of TLR4-MyD88 association in cells, primary screen, cell-based, HeLa CL3-4, BLA complementation, FRET ratio; HeLa CL3-4 TLR4/MyD88 BLA complementation; 200,000 compounds, 0.18% hits; inhibition, % at 8.4 µM; in the data active = inhibition above about 25%;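 also: 0% = vehicle and 100% = reference inhibitor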
NOD2 RIPK2 PPI: NOD2-RIPK2 binding disruptors in cells, primary screen, fluorescence, CHO cells, BLA complementation; inhibition, % at 4.98 µM; Receptor-interacting serine/threonine-protein kinase 2 (Homo sapiens), O43353; AID 624267, 2012; 360,000 compounds, 0.38% hits; CCF4 ratio; in the data active = inhibition above about 21%;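 also: 0% = vehicle only and 100% = reference blocker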
PRMT1 inh: PRMT1 methyltransferase inhibitors, primary screen, biochemical, fluorescence polarization. 370,000 compounds, 1.3% hits. inhibition, % at 2.79 µM. recombinant PRMT1, activity-based probe fluorescence polarization;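 active = inhibition above about 21% made by adding two undisclosed values, limit read from the data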
Target sequence (Q99873 whole entry, looked up): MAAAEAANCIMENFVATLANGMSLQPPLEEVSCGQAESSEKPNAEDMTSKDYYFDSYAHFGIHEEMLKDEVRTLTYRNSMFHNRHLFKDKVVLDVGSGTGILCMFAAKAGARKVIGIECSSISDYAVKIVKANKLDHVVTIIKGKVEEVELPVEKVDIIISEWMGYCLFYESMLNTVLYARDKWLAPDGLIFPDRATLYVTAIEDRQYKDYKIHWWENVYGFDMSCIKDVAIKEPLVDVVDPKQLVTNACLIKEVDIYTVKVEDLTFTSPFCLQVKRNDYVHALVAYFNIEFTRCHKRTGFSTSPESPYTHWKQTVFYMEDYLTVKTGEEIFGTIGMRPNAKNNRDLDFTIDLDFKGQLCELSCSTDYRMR
TLR9-MyD88 inh: inhibitors of TLR9-MyD88 association in cells, primary screen, cell-based, CHO, BLA complementation, fluorescence; inhibition, % at 4.98 µM; Toll-like receptor 9 (Homo sapiens) + Myeloid differentiation primary response protein …; CCF4 FRET ratio; 340,000 compounds, 0.21% hits;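 active = inhibition above the mean over all tested compounds plus 3 SD, cut at about 21% in these data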;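 also: 0% = DMSO only wells and 100% = clavulanate BLA inhibitor control wells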
ABHD5 PLIN5 PPI: ABHD5-PLIN5 interaction inhibitors, primary screen, cell lysate, split luciferase complementation, luminescence | 360,000 compounds, 0.78% hits | Perilipin-5 (Homo sapiens) + 1-acylglycerol-3-phosphate O-acyltransferase ABHD5 (Homo … | inhibition, % at 4 µM | Split G. princeps luciferase complementation, 4 h | AID 602281, 2012;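 active = inhibition above the mean inhibition across every tested compound plus 3 SD, cut at about 22% in these data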;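 also: 0% = DMSO only wells and the 100% control is not disclosed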
Exocytosis inh: LAMP-1 surface exposure blockers, TALL-104 cells – cell-based, flow cytometry, MLPCN library, primary screen; AID 651702, 2012; TALL-104 LAMP-1 surface exposure; cells stimulated with thapsigargin and PMA; inhibition, % at 10 µM; 360,000 compounds, 0.66% hits;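 active = inhibition above about 55%, limit read from the data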
NOD2-RIPK2 conf: NOD2-RIPK2 binding disruptors, retest, confirmation, fluorescence, CHO cells, BLA complementation, triplicate; shares compounds with NOD2 RIPK2 PPI; CCF4 FRET; inhibition, % at 4.98 µM; 1,200 compounds, 70% hits;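 active = mean inhibition across replicates above a set limit taken from the earlier primary screen, cut at about 21% in these data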;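 also: 0% = DMSO-only wells and the high end = clavulanate BLA-blocked wells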
NOD2 BLA counter: NOD2-RIPK2 counterscreen BLA reporter activity; shares compounds with NOD2 RIPK2 PPI; CHO BLA reporter, CCF4 FRET ratio; inhibition, % at 4.98 µM; 1,200 compounds, 57% hits; AID 624371;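 active = mean inhibition above the low-control mean inhibition plus three low-control SD, cut at about 11% in these data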;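 also: 0% = DMSO only wells and 100% = clavulanate high control wells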
Numbers without * were called inactive; ! = not confirmed by another sample. The list is not random: actives were taken first. Their share in the collection is about 2.6%.

For Cc1cc(OCC(=O)Nc2cccc(S(=O)(=O)NC3=NCCCCC3)c2)ccc1Cl the results were TLR4 MyD88 comp -1.5, NOD2 RIPK2 PPI 40.5*, PRMT1 inh 1.6, TLR9-MyD88 inh -15.4, ABHD5 PLIN5 PPI 0.7, Exocytosis inh 4.2, NOD2-RIPK2 conf -0.1 and NOD2 BLA counter 0.3.
CCOc1c(Br)cc(Br)cc1/C=C1\SC(N)=NC1=O was read as NOD2 RIPK2 PPI 32.2*, PRMT1 inh -2.2, TLR9-MyD88 inh 4.4, ABHD5 PLIN5 PPI 2.8, Exocytosis inh -10.6, NOD2-RIPK2 conf 2.7 and NOD2 BLA counter -3.5.
For O=C(NC1CCCCC1)c1cnn2c(C(F)(F)F)cc(-c3ccco3)nc12 the results were TLR4 MyD88 comp -9.4, NOD2 RIPK2 PPI 24.2*, PRMT1 inh 13.5, TLR9-MyD88 inh -3.3, ABHD5 PLIN5 PPI -6.0, Exocytosis inh -1.7, NOD2-RIPK2 conf 12.2 and NOD2 BLA counter 3.2.
OC[C@@H]1[C@@H](c2ccccc2)C(c2cccc(Cl)c2)=NN1c1ccccc1 was read as NOD2 RIPK2 PPI 32.6*, PRMT1 inh -1.7, TLR9-MyD88 inh -4.3, ABHD5 PLIN5 PPI -13.8, Exocytosis inh -0.4, NOD2-RIPK2 conf 27.4* and NOD2 BLA counter 53.8*.
For O=C1OCCN1C(=O)[C@H]1[C@H](c2ccccc2)C(c2cccc(Cl)c2)=NN1c1ccc(Br)cc1 the results were NOD2 RIPK2 PPI 30.7*, PRMT1 inh -4.6, TLR9-MyD88 inh -5.5, ABHD5 PLIN5 PPI -3.4, Exocytosis inh -0.1, NOD2-RIPK2 conf 15.8 and NOD2 BLA counter 46.9*.
For COc1ccc(CNC(=O)COc2cc(=O)n(C)c3ccccc23)cc1 the results were TLR4 MyD88 comp -2.1, NOD2 RIPK2 PPI 24.6*, PRMT1 inh 0.2, TLR9-MyD88 inh -14.5, ABHD5 PLIN5 PPI -2.9, Exocytosis inh -4.2, NOD2-RIPK2 conf -2.0 and NOD2 BLA counter -3.0.
CN(C(=O)CSc1ncnc2c(-c3cccs3)nsc12)C1CCCCC1 was read as PRMT1 inh 1.1.
`C[C@H](CO)N1C[C@H](C)[C@@H](CN(C)C(=O)Nc2ccccc2)OCc2cn(nn2)CCCC1=O` gave PRMT1 inh -1.4.
`Cc1ccccc1CN1CCCCC(NC(=O)c2ccc(F)c(F)c2)C1=O` (stereo not given) gave PRMT1 inh -2.8.
Cn1c2ccccc2c2cc(/C=N/NC(=O)c3ccc(O)cc3O)ccc21 was read as NOD2 RIPK2 PPI -0.3, TLR9-MyD88 inh -4.3, ABHD5 PLIN5 PPI 3.2 and Exocytosis inh 15.4.
For O=C(NCc1ccccc1)C(c1cccc2ccccc12)n1c(=O)c(-c2cc3ccccc3[nH]2)nc2ccccc21 (stereo not given) the results were NOD2 RIPK2 PPI 43.1*, PRMT1 inh 6.8, ABHD5 PLIN5 PPI 8.2, Exocytosis inh 6.8, NOD2-RIPK2 conf 40.8* and NOD2 BLA counter 65.8*.
For O=[N+]([O-])c1ccc(Sc2nc3ccccc3o2)c([N+](=O)[O-])c1 the results were TLR4 MyD88 comp 1.5, NOD2 RIPK2 PPI 30.3*, PRMT1 inh 5.0, TLR9-MyD88 inh 7.3, ABHD5 PLIN5 PPI 15.9, Exocytosis inh 21.8, NOD2-RIPK2 conf 59.5* and NOD2 BLA counter -0.6.
Cc1cc(C(=O)N/N=C/c2ccc(-c3ccc([N+](=O)[O-])cc3C)o2)n[nH]1 was read as NOD2 RIPK2 PPI 4.3, PRMT1 inh 0.0, TLR9-MyD88 inh -1.6, ABHD5 PLIN5 PPI 0.0 and Exocytosis inh 17.6.
CC(=O)Nc1ccc(S(=O)(=O)N2c3ccccc3C(C)=CC2(C)C)cc1 was read as TLR4 MyD88 comp -5.7, NOD2 RIPK2 PPI 23.2*, PRMT1 inh 1.5, TLR9-MyD88 inh 3.8, ABHD5 PLIN5 PPI -3.4, Exocytosis inh -1.4, NOD2-RIPK2 conf 22.2* and NOD2 BLA counter -4.6.
Screening CCOc1ccccc1CNC(=O)c1ccc(Sc2ccc(Cl)cc2)c(NC(C)=O)c1 returned TLR4 MyD88 comp -5.0, NOD2 RIPK2 PPI -6.0, PRMT1 inh -1.9, TLR9-MyD88 inh -7.8, ABHD5 PLIN5 PPI -2.0 and Exocytosis inh -2.7.
`O=c1[nH]c2c(s1)C(c1ccc(O)cc1)C1C3CCC(C3)C1S2` (stereo not given) gave TLR4 MyD88 comp -16.6, NOD2 RIPK2 PPI -3.1, PRMT1 inh 4.4, TLR9-MyD88 inh -6.6, ABHD5 PLIN5 PPI -11.9 and Exocytosis inh 2.8.
`O=[N+]([O-])c1ccc2nc(NN=Cc3ccc(O)cc3)sc2c1` gave NOD2 RIPK2 PPI 23.4*, PRMT1 inh -2.8, TLR9-MyD88 inh 8.2, ABHD5 PLIN5 PPI 3.9, Exocytosis inh 1.6, NOD2-RIPK2 conf 24.6* and NOD2 BLA counter 31.9*.
Fc1ccc(CSc2nnc(-c3cccnc3)n2Cc2ccco2)cc1 was read as TLR4 MyD88 comp -0.3, NOD2 RIPK2 PPI 0.5, PRMT1 inh 5.1, TLR9-MyD88 inh -7.4, ABHD5 PLIN5 PPI 15.8 and Exocytosis inh 2.8.
Screening O=c1[nH]c2cc3c(cc2cc1CN(Cc1nnnn1CC1CCCO1)C1CCCCC1)OCO3 (stereo not given) returned TLR4 MyD88 comp 13.9, NOD2 RIPK2 PPI 22.2*, PRMT1 inh 23.2*, TLR9-MyD88 inh 19.9, ABHD5 PLIN5 PPI -4.5, Exocytosis inh 0.8, NOD2-RIPK2 conf 4.5 and NOD2 BLA counter 0.5.
CNC[C@@H](CC1CCCCC1)NC[C@H](CC(C)C)NCCc1cccc(C(F)(F)F)c1 was read as NOD2 RIPK2 PPI 21.4*, PRMT1 inh 1.5, TLR9-MyD88 inh -5.2, ABHD5 PLIN5 PPI 16.8, Exocytosis inh 0.0, NOD2-RIPK2 conf 27.6* and NOD2 BLA counter 5.7.
`COC(=O)[C@@]12CCCCC=C1N(CCc1ccc(Cl)cc1)C(=O)[C@H]2CC(=O)NCc1ccc(C)o1` gave PRMT1 inh 1.9.
Screening O=C1CCN2C=Nc3cccc4ccc1c2c34 returned TLR4 MyD88 comp 10.8, NOD2 RIPK2 PPI 22.7*, PRMT1 inh 124.0*, TLR9-MyD88 inh 16.0, ABHD5 PLIN5 PPI -15.8, Exocytosis inh -3.3, NOD2-RIPK2 conf 32.2* and NOD2 BLA counter 38.1*.
`C=CCN1[C@@H](C)[C@H](c2ccccc2)Oc2cccc(N3CCCC(C)C3)c2S1(=O)=O` (stereo not given in full) gave PRMT1 inh -0.6.

Screening data as filed in PubChem BioAssay.
